Assay results: PubChem BioAssay (NCATS)
Results filed as inconclusive are left out. Activity calls are given as the source filed them. The call rests on the fitted dose curve; in most records, active means well fitted cell-killing curve with a large enough effect; inconclusive means small, poorly fitted or top-dose-only effect; inactive means flat fitted curve, though single readings scatter.

Tests used:
[1] = Cell Viability - LYMP2-013 (AID 970); further: series mostly up to about 92 µM; nearly all actives have a fitted effect of over 55% in size
Method in brief: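 Cytotoxicity is scored as a concentration-dependent drop in intracellular ATP in human lymphoblastoid cells after 24 hr compound exposure at 37 C. ATP is quantified by luciferase luminescence, and AC50 values come from Hill-equation modeling.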

[2] = Cell Viability - LYMP2-015 (AID 971); further: nearly all actives have a fitted effect of over 55% in size
Method in brief: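 Cells are seeded at 2500 per well and incubated 5 hr at 37 C. Compounds are added across a concentration series for 24 hr at 37 C. CellTiter-Glo is added, and luminescence is read after 30 min at room temperature.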

[3] = Cell Viability - LYMP2-017 (AID 972); further: series mostly up to about 92 µM; nearly all actives have a fitted effect of over 55% in size
Method in brief: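 Cytotoxicity is scored as a concentration-dependent drop in cellular ATP in a human lymphoblastoid line after 24 hr treatment at 37 C. Values are AC50s from Hill-equation modelling.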

[4] = Cell Viability - LYMP2-019 (AID 973); further: nearly all actives have a fitted effect of over 55% in size
Method in brief: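 Cytotoxicity is scored as a concentration-dependent drop in cellular ATP after cells (2500/well) receive compound for 24 hr at 37 C. Tetraoctylammonium bromide serves as positive control.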

[5] = Cell Viability - LYMP2-021 (AID 974)
Method in brief: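 Loss of cellular ATP, measured with a luciferase-based CellTiter-Glo readout, serves as the toxicity signal in human lymphoblastoid cells treated for 24 hours at 37 C. Potency is reported as AC50 from a standard Hill model.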

[6] = Cell Viability - LYMP2-023 (AID 975)
Method in brief: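 Steps: seed 2500 human lymphoblastoid cells per well, incubate 5 hr at 37 C, add compound for 24 hr at 37 C, add CellTiter-Glo, hold 30 min at room temperature, read luminescence. AC50 derived by Hill modelling.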

[7] = Cell Viability - LYMP2-025 (AID 976); further: series mostly up to about 92 µM
Method in brief: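 Acute cytotoxicity is scored as a concentration-dependent fall in intracellular ATP, measured by luciferase luminescence, in human lymphoblastoid LYMP2-025 cells exposed to compound for 24 hours at 37 C. AC50 values come from standard Hill fits.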

[8] = Cell Viability - LYMP2-002 (AID 977);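 further: series mostly up to about 92 µM; compound exposure lasted 24 h at 37 °C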
Method in brief: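 In this qHTS viability screen, 2500 human lymphoblastoid cells per well receive compound for 24 hr at 37 C, and luciferase-based ATP luminescence gives the viability signal. Tetraoctylammonium bromide serves as positive control.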

[9] = Cell Viability - LYMP2-006 (AID 978); further: series mostly up to about 92 µM; nearly all actives have a fitted effect of over 60% in size
Method in brief: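 Concentration-dependent loss of intracellular ATP in a human lymphoblastoid line after 24 hr treatment at 37 C was measured by CellTiter-Glo luminescence, with AC50 values obtained from standard Hill-equation modelling.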

[10] = Cell Viability - LYMP2-007 (AID 979);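 further: cells exposed to compound for 24 h before reading; nearly all actives have a fitted effect of over 60% in size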
Method in brief: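 Cells are seeded at 2500 per well and rested 5 hr. Compounds are then added over a concentration series for 24 hr at 37 C. CellTiter-Glo is added for 30 min at room temperature before luminescence reading.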

[11] = Cell Viability - LYMP2-008 (AID 980); further: nearly all actives have a fitted effect of over 60% in size
Method in brief: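 Cells seeded at 2500/well and rested 5 hr at 37 C; compounds added over a concentration range and incubated 24 hr at 37 C; CellTiter-Glo added, 30 min at room temperature; luminescence read and AC50 fitted with Hill model.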

[12] = Cell Viability - LYMP2-010 (AID 981); further: nearly all actives have a fitted effect of over 55% in size
Method in brief: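 Steps: seed 2500 LYMP2-010 cells per well; incubate 5 hr at 37 C; add compound; incubate 24 hr at 37 C; add CellTiter-Glo, wait 30 min at room temperature; read luminescence. Concentration-response fitted to Hill equation for AC50.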

[13] = Cell Viability - LYMP2-012 (AID 982)
[14] = Cell Viability - LYMP2-014 (AID 983); further: series mostly up to about 92 µM; nearly all actives have a fitted effect of over 50% in size
Method in brief: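 Cells are plated at 2500/well and left 5 hr at 37 C. Compounds are added across a concentration range and incubated 24 hr at 37 C in complete medium. CellTiter-Glo is added, and luminescence is read after 30 min at room temperature.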

[15] = Cell Viability - LYMP2-016 (AID 984); further: nearly all actives have a fitted effect of over 55% in size
Method in brief: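 Acute toxicity in a Coriell human lymphoblastoid line is scored as loss of intracellular ATP over 24 h of treatment in complete medium. CellTiter-Glo signal is fitted across concentrations with the Hill equation to give AC50.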

[16] = Cell Viability - LYMP2-018 (AID 985); further: nearly all actives have a fitted effect of over 50% in size
Method in brief: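 Seed 2500 lymphoblastoid cells per well, incubate 5 hr at 37 C, add compound and incubate 24 hr at 37 C, add CellTiter-Glo, wait 30 min at room temperature, then read luminescence.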

[17] = Cell Viability - LYMP2-020 (AID 986)
Method in brief: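 Seed 2500 cells per well and incubate 5 hr at 37 C. Add compounds at a concentration series and incubate 24 hr at 37 C. Add CellTiter-Glo, wait 30 min at RT, read luminescence, and fit a Hill curve for AC50.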

[18] = Cell Viability - LYMP2-022 (AID 987); further: nearly all actives have a fitted effect of over 55% in size
Method in brief: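 Cells were seeded at 2500 per well, rested 5 hr at 37 C, and treated with titrated compounds for 24 hr at 37 C. Cellular ATP was then quantified by luciferase luminescence, and AC50 values were derived from Hill-modelled concentration-response curves.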

[19] = Cell Viability - LYMP2-024 (AID 988); further: nearly all actives have a fitted effect of over 60% in size
Method in brief: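 qHTS cytotoxicity, human lymphoblastoid line, complete medium; 24 h cpd treatment, 37 C; CellTiter-Glo ATP luminescence readout; tetraoctylammonium bromide positive control; AC50 via Hill fit.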

[20] = Cell Viability - LYMP2-026 (AID 989); further: nearly all actives have a fitted effect of over 50% in size
Method in brief: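 Cells are seeded at 2500 per well and held 5 hr at 37 C. Compounds are added in concentration series for 24 hr, then CellTiter-Glo reagent is applied and luminescence read.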

Measured: outcome

Cc1cc(O)c2c(c1)C(=O)c1cccc(O)c1C2=O
inactive: all assays above
